The results in this text go back to PubChem BioAssay AID1486 (The Scripps Research Institute Molecular Screening Center, 2009).

In all, about 220,000 compounds went through this assay and about 2,400 (1.1%) were called active. This is one part of a sample in which actives are shown more often than they occur.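 Rule for the calls: active = inhibition above a per-campaign cutoff, the mean inhibition of all tested compounds plus 3 SD (cut at about 27% in these data); inactive = the rest.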

The assay in a line: growth loss in parental Ba/F3 cells – cell-based, murine pro-B, CellTiter-Glo luminescence, counter-screen for JAK2V617F inhibitor project (AID 1486).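 Note: 0% = DMSO wells and 100% = JAK Inhibitor I control wells.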 The following applies: Ba/F3 parental viability, CellTiter-Glo ATP luminescence; at 5.6 µM; active compounds read high. Background: In ATP-based viability assays light output follows the ATP content of the culture.
For `CCCNC(=O)OC[C@H]1O[C@H](CCO/N=C/[C@@H](NS(=O)(=O)c2ccc(C)cc2)[C@H](C)/C=C/CC(=O)OC)C=C[C@@H]1Oc1ccc(OC)cc1`, the inhibition is 1.98% (inactive).

On to `O=C(Nc1ccc(Cl)cc1)N1CCc2[nH]c3ccccc3c2C1`, for which the inhibition is 4.99% (inactive).

For the molecule `CN1/C(=C\C(=O)c2cccnc2Cl)C(C)(C)c2ccccc21`, the inhibition was 5.33% (inactive).

With `COc1ccc(C2CC(=O)Nc3cc(C)c(C)cc32)c(OC)c1OC` (stereo not drawn), the inhibition was 3.54% (inactive).

For the molecule `O=c1cc(-c2ccccc2)[nH]c2cc(F)ccc12`, the inhibition is 72.4% (active).

Turning to `Clc1ccc(C[n+]2cc(-c3ccc(Cl)cc3)n3c2CCC3)cc1`, the inhibition is 58.9% (active).

For the molecule `Cc1cc(C)n(-c2nc(C(F)(F)F)nc3ccccc23)n1`, the inhibition is 7.14% (inactive).

On to `COc1ccc(Nc2oc(-c3ccccc3Cl)nc2C#N)cc1`, for which the inhibition was 29.4% (active).

In the case of `CCCCCCCCn1c2c(c(=N)c3c1CCC3)CCCC2`, the inhibition is 88.4% (active).

Consider `O=C1/C(=C\c2ccsc2)NC(=S)N1c1ccccc1`, for which the inhibition is 1.31% (inactive).

As for `CSc1ccc(/C=N/NC(=O)c2cccc(Cl)c2)cc1`, the inhibition was 1.81% (inactive).

With `CNc1nnc(-c2ccco2)s1`, the inhibition is -0.97% (inactive).

`CCCCN(C(=O)c1ccc(OC(F)(F)F)cc1)c1c(N)n(CCC)c(=O)[nH]c1=O`: the inhibition was 3.34% (inactive).

Consider `COc1cccc(OC)c1C(=O)Nc1ccc(N2CCCCC2)cc1`, for which the inhibition is 9.75% (inactive).

For `Cc1ccc(-c2nc(SCC(=O)Nc3ccccc3OC(F)F)c3c(C)c(C(=O)O)sc3n2)cc1`, the inhibition was 1.45% (inactive).

For the molecule `Cc1ccc(C(=O)Nc2nc(N)n(-c3ccccc3)n2)cc1`, the inhibition is -1.21% (inactive).

In the case of `C/C(=N/Nc1nc(-c2ccccc2)c(CC(=O)O)s1)c1ccccc1`, the inhibition is 2.81% (inactive).

Take `O=C(/C=C/c1ccc(Cl)c([N+](=O)[O-])c1)c1ccc(O)cc1`: the inhibition is 2.68% (inactive).

On to `CCN(CC)S(=O)(=O)c1ccc(OC(C)C)c(N)c1`, for which the inhibition is 5.49% (inactive).

For the molecule `CN(NC(=O)c1ccccc1)c1nc2ccccc2nc1C(F)(F)F`, the inhibition is 5.67% (inactive).

As for `O=c1c2ccccc2nc2n1C(CSCc1ccccc1)CS2` (stereo not drawn), the inhibition was 39.8% (active).

Consider `COCCOC(=O)C1=C(C)NC(=O)CC1c1cc2c(cc1Br)OCO2` (stereo not drawn), for which the inhibition was 3.68% (inactive).

With `CC#CC[N+](C)(C)CCCCCC`, the inhibition is 43.8% (active).

For the molecule `O=C(CSc1nnc(-c2cccs2)n1-c1ccccc1)NCc1ccco1`, the inhibition was 1.12% (inactive).

On to `COc1ccc(-n2c(SCC(=O)NCc3ccco3)nnc2-c2c[nH]c3ccccc23)cc1`, for which the inhibition was 7.39% (inactive).

In the case of `COC(=O)COc1cccc2c(=O)n(CC(=O)NCCc3ccc(OC)c(OC)c3)ccc12`, the inhibition was -0.48% (inactive).

With `Cc1cc([N+](=O)[O-])ccc1NC(=O)c1ccc(NC(=O)C(C)C)cc1`, the inhibition was 6.88% (inactive).

With `COC(=O)c1noc(C)c1-c1ccnn1C(=O)c1ccc(Cl)cc1`, the inhibition was -1.68% (inactive).

Turning to `CSC(=S)N/N=C/c1c[nH]c2ccccc12`, the inhibition is 3.36% (inactive).

In the case of `COc1ccc(N2CCN(Cc3cc(=O)oc4ccc5ccccc5c34)CC2)cc1`, the inhibition was 5.38% (inactive).

Regarding `CC1=C/C(=N\S(=O)(=O)c2ccccc2)C(C(C)C)=CC1=O`, the inhibition was 5.54% (inactive).

`Cc1ccc(/C=N/NC(=S)Nc2cccc(S(=O)(=O)N(C)C)c2)o1`: the inhibition is 2.16% (inactive).

In the case of `COC(=O)Nc1nc2ccc(Sc3ccccc3)cc2[nH]1`, the inhibition was 76% (active).

For `Cc1nc2ccc(C(=O)O)cc2[nH]1`, the inhibition was -0.24% (inactive).

Take `COc1ccccc1C1C(C#N)=C(N)Oc2c1c(-c1ccccc1)nn2-c1ccccc1` (stereo not drawn): the inhibition was 4.31% (inactive).

As to `CN(NC(=O)c1ccccc1F)c1nc(C(F)(F)F)nc2ccccc12`, the inhibition is 73.9% (active).

Turning to `CCOC(=O)c1ccc(NC(=O)Cn2nnc(-c3ccc(C)cc3)n2)cc1`, the inhibition is 1.76% (inactive).

As for `COc1cc(OC)nc(S(C)(=O)=O)n1`, the inhibition is -0.84% (inactive).

For `CCCCCc1ccc(-c2ccc(OCC)cc2)nc1`, the inhibition is 3.47% (inactive).

Take `CCOc1ccc(-c2nc(N)ncc2-c2ccccc2OC)c(O)c1`: the inhibition is -0.51% (inactive).

With `CCOC(=O)N1CCN(S(=O)(=O)c2ccc(C(=O)Nc3ccc(F)cc3F)cc2)CC1`, the inhibition was 53.5% (active).

As to `COc1cc2c(cc1/C=C1/NC(=O)N(c3ccccc3)C1=O)OCO2`, the inhibition was 10.5% (inactive).

Consider `O=C(O)c1ccn(COc2ccc(Br)cc2)n1`, for which the inhibition was 6.73% (inactive).

For `CC(=O)Nc1ccc(/C=N/Nc2ccc(C(=O)c3c(C)cc4ccccn34)cc2[N+](=O)[O-])cc1`, the inhibition is -11.2% (inactive).

As to `CCOc1cc(C(=O)N2CCc3cc(OC)c(OC)cc3C2)ccc1OC(F)F`, the inhibition was 78.2% (active).

For the molecule `COc1ccc(NC(=S)NCCNC(C)=O)cc1`, the inhibition is 3.11% (inactive).

In the case of `Cc1ccc(Oc2ccc(N)cc2)cc1`, the inhibition is 2.65% (inactive).

Turning to `COc1ccc(C(=O)NN(C)c2nc(-c3ccccc3)cc(C)c2S(C)(=O)=O)cc1`, the inhibition is 6.2% (inactive).

As to `CN(C)S(=O)(=O)c1ccc(C(=O)NCC(C)(C)N2CCOCC2)cc1`, the inhibition is 0.19% (inactive).

For the molecule `Cc1ccc(Oc2nc(-c3ccccn3)nc3ccccc23)cc1`, the inhibition is -1.39% (inactive).

Turning to `CCN(CC)C(=O)CSC(Nc1cccc(F)c1)=C(C#N)C#N`, the inhibition was -0.34% (inactive).

For `COc1ccc(NC(=O)C(CC(C)C)NS(=O)(=O)c2ccc3c(c2)CCN3C(C)=O)cc1OC` (stereo not drawn), the inhibition was 1.81% (inactive).

In the case of `COC(=O)C1CCN(C(=O)c2cc(=O)[nH]c3ccccc23)CC1`, the inhibition is 5.12% (inactive).

For the molecule `O=c1oc(-c2ccccc2NS(=O)(=O)c2ccc(Cl)cc2)nc2ccccc12`, the inhibition was 2.45% (inactive).

With `O=C(c1ccc(Cl)cc1)N1N=C(c2ccccn2)CC1(O)C(F)(F)F` (stereo not drawn), the inhibition is 0.67% (inactive).

For the molecule `Cc1ccccc1CS(=O)(=O)CC1(O)CCN(C(=O)c2cccc(C(F)(F)F)c2)CC1`, the inhibition is -1.41% (inactive).

Consider `Cc1ccc(NC(=O)CN(C)CC(=O)Nc2cccc(F)c2)cc1[N+](=O)[O-]`, for which the inhibition was 27.9% (active).

For the molecule `CCn1c(SCC(=O)Nc2ccc(C)cc2)nc2nc3c(cc2c1=O)CCCC3`, the inhibition was 1.35% (inactive).

In general, inhibition refers to the change of the read-out against control, counted positive when it falls.
